# Test results: PubChem BioAssay (NCI)
# This is part of a sample that, as a whole, favours compounds with a hit. Of some 83,000 tested, about 20% had one in any assay.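 The test compound was applied at a single concentration to cells in 96-well plates for 48 hours, and percent growth was recorded.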 A number with no mark means an inactive call. Active and inactive are the calls of the source. The calls were made as follows: active = growth percent below 10; inactive = the rest.
# Tested on: MDA-MB-435 melanoma
# Assay: NCI-60 one-dose screen, 48 h (100 = growth as untreated, 0 = no growth, -100 = all killed)
# Conditions: 10 µM
row,SMILES,growth
1,COc1ccc2nc(Cl)c(Cn3nnc(Cc4ccccc4)n3)cc2c1,29.3%
2,C=C/C(C)=C/C[C@]1(C)[C@H](C)[C@@H](OC(=O)CCC)[C@H](O)[C@@]23C(=C[C@H](OC)C[C@@H]12)[C@@H](OC(=O)CCC)O[C@H]3OC(C)=O,-70.3% (active)
3,COc1ccc(-c2cc(-c3cc(OC)ccc3OC)nc(N)c2C#N)cc1,46.8%
4,COc1ccc(-c2nn(-c3cccc(Cl)c3)cc2-c2cc(-c3ccccc3)nc(N)n2)cc1,57%
5,COc1ccccc1-n1c(-c2sc(NC(C)=O)nc2C)n[nH]c1=S,105%
6,COc1cc2c3c(n(C4CCN(C)CC4)c(=O)c2cc1OC)-c1cc2c(cc1C3=O)OCO2,84.5%
7,COc1cc(-c2ccc[nH]2)[nH]c1/C=C1\N=C(C)C(C(=O)NC(C)C)=C1C,14.9%
8,COc1ccc(-c2nn(-c3cccc(Cl)c3)cc2C=C(C#N)C#N)cc1,-68.5% (active)
9,Fc1ccc2[nH]cc(-c3nc(-c4ccsc4)cs3)c2c1,105%
10,CCn1c2ccc(O)cc2c2c(C)c3c[n+](C)ccc3c(C)c21,64.9%
11,CC[C@H]1OC(=O)[C@H](C)[C@@H](O[C@H]2C[C@@](C)(OC)[C@@H](O)[C@H](C)O2)[C@H](C)[C@@H](O[C@@H]2O[C@H](C)C[C@H](N(C)C)[C@H]2O)[C@](C)(OC)C/C(C)=C2/O[C@@]1(C)C=C2C,-83.4% (active)
12,N#Cc1c(-c2ccc(Cl)cc2)cc(-c2cc(O)ccc2O)nc1N,6.77% (active)
13,COc1cc2c3c(n([C@@H]4CCOC4)c(=O)c2cc1OC)-c1cc2c(cc1C3=O)OCO2,62.7%
14,COc1ccc(-c2cc(-c3ccccc3)nc(SCCCCCCC(=O)NO)n2)cc1,35.5%
15,COc1ccc(-c2nn(-c3cccc(Cl)c3)cc2-c2c(C#N)c(=O)n3[nH]c(-c4ccccc4)nc3c2C#N)cc1,91.1%
16,Clc1nc2ccccc2cc1Cn1nnc(Cc2ccccc2)n1,65.3%
17,CN1CCc2c(sc3nc4n(-c5ccc(Cl)cc5)cnn4c(=O)c23)C1,102%
18,O=C(CCCCNC(=O)c1nc(-c2ccccc2)n(-c2ccccc2)n1)NO,79.2%
19,Cc1c2c[n+](C(C)C)ccc2c(C)c2c1[nH]c1ccccc12,15.9%
20,Cc1c2cnccc2c(C)c2c1c1cc(O)ccc1n2C(C)C,8.19% (active)

row,SMILES,growth
1,CC(C)(C)OC(=O)CN1CCc2c(sc3ncnc(N/N=C/c4cccc5ccccc45)c23)C1,27.6%
2,Nc1nc(-c2cccnc2)nc2c1sc(=S)n2-c1ccccc1,111%
3,CC(C)(C)OC(=O)N1CCc2c(sc3ncnc(N/N=C/c4cccc(Br)c4)c23)C1,34.3%
4,O=C(CCCSc1nc(-c2ccc(Cl)cc2)cc(-c2ccc(Cl)cc2)n1)NO,24%
5,CN1CCc2c(sc3nc4n(-c5ccc(Cl)cc5)c(=O)[nH]n4c(=O)c23)C1,103%
6,CCNc1nc(C(F)(F)F)nc2c1sc(=S)n2-c1ccccc1,113%
7,Cc1cc(NC(=O)c2ccc(C)c(Nc3nccc(-c4cccnc4)n3)c2)cc(-n2cnc(C)c2)c1,12.2%
8,c1cncc(-c2csc(-c3c[nH]c4ccccc34)n2)c1,86.9%
9,Cc1ccc(NC(=S)NNC(=S)Nc2ccc(C)cc2)cc1,-1.34% (active)
10,Cc1ccc(C2=NN(c3ccc(S(C)(=O)=O)cc3)C(=O)CC2)cc1,-61.2% (active)
11,CCc1ccc(C2=NN(c3ccc(S(C)(=O)=O)cc3)C(=O)CC2)cc1,-24.3% (active)
12,COc1ccc(-c2nn(-c3cccc(Cl)c3)cc2/C=C2\NC(=S)N(c3ccc(Cl)cc3)C2=O)cc1,7.26% (active)
13,COc1ccc(-c2nn(-c3cccc(Cl)c3)cc2-c2c(C#N)c(=O)n3[nH]c(-c4ccc(C)cc4)nc3c2C#N)cc1,10.8%
14,c1cnc2[nH]cc(-c3nc(-c4ccsc4)cs3)c2c1,98.3%
15,O=C1NC(=O)c2c(CCCSc3nc4ccccc4c(=O)n3CCc3ccccc3)cccc21,85.6%
16,CCOC(=O)c1sc2ncnc(Nc3ccc4c(cnn4C(=O)Nc4ccc(C)c(Cl)c4)c3)c2c1C,100%
17,Nc1ccccc1NC(=O)c1ccc(CCCC(=O)Nc2ccc(C3CC3N)cc2)cc1 (centres undefined),18%
18,Cc1c(O)c(=O)ccn1C1CCC(CC2CCC(n3ccc(=O)c(O)c3C)CC2)CC1 (centres undefined),33.3%
19,Cc1c2cnccc2c(C)c2c1oc1ccccc12,91.6%

# Tested on: SW-620 colon
# Assay: as above
# Conditions: 10 µM
row,SMILES,growth
1,COc1ccc2nc(Cl)c(Cn3nnc(Cc4ccccc4)n3)cc2c1,66.4%
2,C=C/C(C)=C/C[C@]1(C)[C@H](C)[C@@H](OC(=O)CCC)[C@H](O)[C@@]23C(=C[C@H](OC)C[C@@H]12)[C@@H](OC(=O)CCC)O[C@H]3OC(C)=O,-61.1% (active)
3,COc1ccc(-c2cc(-c3cc(OC)ccc3OC)nc(N)c2C#N)cc1,65.5%
4,COc1ccc(-c2nn(-c3cccc(Cl)c3)cc2-c2cc(-c3ccccc3)nc(N)n2)cc1,45.3%
5,COc1ccccc1-n1c(-c2sc(NC(C)=O)nc2C)n[nH]c1=S,108%
6,COc1cc2c3c(n(C4CCN(C)CC4)c(=O)c2cc1OC)-c1cc2c(cc1C3=O)OCO2,56.2%
7,COc1cc(-c2ccc[nH]2)[nH]c1/C=C1\N=C(C)C(C(=O)NC(C)C)=C1C,7.72% (active)
8,COc1ccc(-c2nn(-c3cccc(Cl)c3)cc2C=C(C#N)C#N)cc1,-2.25% (active)
9,Fc1ccc2[nH]cc(-c3nc(-c4ccsc4)cs3)c2c1,94.8%
10,CCn1c2ccc(O)cc2c2c(C)c3c[n+](C)ccc3c(C)c21,41.3%
11,CC[C@H]1OC(=O)[C@H](C)[C@@H](O[C@H]2C[C@@](C)(OC)[C@@H](O)[C@H](C)O2)[C@H](C)[C@@H](O[C@@H]2O[C@H](C)C[C@H](N(C)C)[C@H]2O)[C@](C)(OC)C/C(C)=C2/O[C@@]1(C)C=C2C,-100% (active)
12,N#Cc1c(-c2ccc(Cl)cc2)cc(-c2cc(O)ccc2O)nc1N,8.32% (active)
13,COc1cc2c3c(n([C@@H]4CCOC4)c(=O)c2cc1OC)-c1cc2c(cc1C3=O)OCO2,50.2%
14,COc1ccc(-c2cc(-c3ccccc3)nc(SCCCCCCC(=O)NO)n2)cc1,22.6%
15,COc1ccc(-c2nn(-c3cccc(Cl)c3)cc2-c2c(C#N)c(=O)n3[nH]c(-c4ccccc4)nc3c2C#N)cc1,108%
16,Clc1nc2ccccc2cc1Cn1nnc(Cc2ccccc2)n1,86.6%
17,CN1CCc2c(sc3nc4n(-c5ccc(Cl)cc5)cnn4c(=O)c23)C1,110%
18,O=C(CCCCNC(=O)c1nc(-c2ccccc2)n(-c2ccccc2)n1)NO,64.4%
19,Cc1c2c[n+](C(C)C)ccc2c(C)c2c1[nH]c1ccccc12,22%
20,Cc1c2cnccc2c(C)c2c1c1cc(O)ccc1n2C(C)C,2.58% (active)

row,SMILES,growth
1,CC(C)(C)OC(=O)CN1CCc2c(sc3ncnc(N/N=C/c4cccc5ccccc45)c23)C1,33.9%
2,Nc1nc(-c2cccnc2)nc2c1sc(=S)n2-c1ccccc1,104%
3,CC(C)(C)OC(=O)N1CCc2c(sc3ncnc(N/N=C/c4cccc(Br)c4)c23)C1,41.1%
4,O=C(CCCSc1nc(-c2ccc(Cl)cc2)cc(-c2ccc(Cl)cc2)n1)NO,23.9%
5,CN1CCc2c(sc3nc4n(-c5ccc(Cl)cc5)c(=O)[nH]n4c(=O)c23)C1,109%
6,CCNc1nc(C(F)(F)F)nc2c1sc(=S)n2-c1ccccc1,106%
7,IC(I)I,102%
8,Cc1cc(NC(=O)c2ccc(C)c(Nc3nccc(-c4cccnc4)n3)c2)cc(-n2cnc(C)c2)c1,50.2%
9,c1cncc(-c2csc(-c3c[nH]c4ccccc34)n2)c1,102%
10,Cc1ccc(NC(=S)NNC(=S)Nc2ccc(C)cc2)cc1,44.3%
11,Cc1ccc(C2=NN(c3ccc(S(C)(=O)=O)cc3)C(=O)CC2)cc1,8.58% (active)
12,CCc1ccc(C2=NN(c3ccc(S(C)(=O)=O)cc3)C(=O)CC2)cc1,12.4%
13,COc1ccc(-c2nn(-c3cccc(Cl)c3)cc2/C=C2\NC(=S)N(c3ccc(Cl)cc3)C2=O)cc1,40.8%
14,COc1ccc(-c2nn(-c3cccc(Cl)c3)cc2-c2c(C#N)c(=O)n3[nH]c(-c4ccc(C)cc4)nc3c2C#N)cc1,-21% (active)
15,c1cnc2[nH]cc(-c3nc(-c4ccsc4)cs3)c2c1,111%
16,O=C1NC(=O)c2c(CCCSc3nc4ccccc4c(=O)n3CCc3ccccc3)cccc21,98.8%
17,CCOC(=O)c1sc2ncnc(Nc3ccc4c(cnn4C(=O)Nc4ccc(C)c(Cl)c4)c3)c2c1C,102%
18,Nc1ccccc1NC(=O)c1ccc(CCCC(=O)Nc2ccc(C3CC3N)cc2)cc1 (centres undefined),14.9%
19,Cc1c(O)c(=O)ccn1C1CCC(CC2CCC(n3ccc(=O)c(O)c3C)CC2)CC1 (centres undefined),43.1%
20,Cc1c2cnccc2c(C)c2c1oc1ccccc12,64.1%
